Test results taken from PubChem BioAssay AID1851 (National Center for Advancing Translational Sciences (NCATS), 2009).
Several values for one entry are separate records, joined by “and”; a condition that tells them apart may be missing. Equal entries are not always repeated. About 4,000 (25%) of roughly 16,000 compounds were called active. About 26% were inconclusive and are not listed. Calls come from the whole dose curve; as a rule, active = well fitted curve in the direction sought with a large enough effect; inconclusive = small, poorly fitted or top-dose-only effect, or effect the other way; inactive = no such curve, though single readings can be large or run the other way. These entries were drawn from the full list.
% is set by controls: 0 for no effect and ±100 for the full control effect.

The compounds below were run against Cytochrome P450 2C9 (Homo sapiens) (UniProt P11712) (assay: Cytochrome panel assay with activity outcomes). Details: recombinant CYP, pro-luciferin dealkylation, luminescence, p450-cyp2c9; series mostly up to 57.1 µM.
Cytochrome P450 2C9 (Homo sapiens), sequence (P11712 whole entry, looked up): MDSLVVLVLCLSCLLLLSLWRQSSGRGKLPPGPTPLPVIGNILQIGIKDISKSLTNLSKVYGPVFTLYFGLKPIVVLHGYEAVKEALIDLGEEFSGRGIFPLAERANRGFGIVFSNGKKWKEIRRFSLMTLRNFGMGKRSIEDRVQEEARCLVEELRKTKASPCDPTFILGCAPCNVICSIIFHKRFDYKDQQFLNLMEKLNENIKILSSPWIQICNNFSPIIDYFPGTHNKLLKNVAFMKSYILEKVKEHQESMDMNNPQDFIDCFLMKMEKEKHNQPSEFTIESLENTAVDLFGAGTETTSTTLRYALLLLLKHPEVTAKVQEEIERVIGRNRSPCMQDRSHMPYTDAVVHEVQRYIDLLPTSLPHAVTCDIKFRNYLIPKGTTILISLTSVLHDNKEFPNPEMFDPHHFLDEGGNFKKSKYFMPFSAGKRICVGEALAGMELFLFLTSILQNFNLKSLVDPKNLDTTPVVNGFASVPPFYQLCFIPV
`CS(=O)(=O)Nc1cccc(-c2nccc(Nc3ccc(F)cc3)n2)c1` was tested, and the activity, negative = inhibition was 18.7% [at 2.29 µM] (inactive). With `C#CCCCO/N=C1/C[C@@H](O)[C@@H](O)[C@@H]2[C@@H]3C(=O)N(CCC(=O)OCC)C(=O)[C@H]3CC[C@@H]12` the activity, negative = inhibition was 2.98% [at 11.4 µM] (inactive). `CNc1ccnc(-c2ccccc2CN(C)C)n1` was tested, and the activity, negative = inhibition was 0.444% [at 2.29 µM] (inactive). `CCc1nnc(NC(=O)c2c(C)nn(-c3ccccc3)c2Cl)s1` was tested, and the AC50 was 8.91 µM (active). `C=CCNC(=O)c1csc(-c2ccccc2)n1` was tested, and the AC50 was 15.8 µM (active). In the case of `O=C(NCC1CCCO1)C1CCC(=O)N1CCc1ccccc1` (configuration not stated), the AC50 is reported as “inactive”. `O=C(Nc1ccccc1)N1CCC2(CC1)CCN(C(=O)c1cnccn1)CC2` was tested, and the AC50 was “inactive”. With `Nc1nc(N)c2nn(-c3ccc(C(=O)O)cc3)nc2n1` the activity, negative = inhibition was 7.68% [at 11.4 µM] (inactive). With `COCCn1c(=O)c(-c2cccc(C#N)c2)nc2cnc(N3CCNCC3)nc21` the AC50 was 3.98 µM (active). With `O=c1c(-c2ccccc2)nc2cnc(N3CCOCC3)nc2n1-c1ccccc1` the AC50 was “inactive”. In the case of `O=P(O)(CCc1ccccc1)C(O)c1ccccc1` (configuration not stated), the AC50 is reported as “inactive”. With `Cc1onc(-c2ccccc2)c1C(=O)NCCc1c[nH]c2ccccc12` the AC50 was 3.98 µM (active). `COc1ccc(NC(=O)N2CC[C@@]3(CCCN(C(C)=O)C3)C2)cc1` was tested, and the AC50 was “inactive”. `CCS(=O)(=O)N1CCC(C(=O)NCc2ccco2)CC1` was tested, and the AC50 was “inactive”. For `N#Cc1nc(-c2ccc(OCc3ccccc3)cc2)oc1NCCN1CCOCC1`, the AC50 was 7.94 µM (active). In the case of `O=C(O)c1cccnc1Nc1cccc(C(F)(F)F)c1`, the AC50 is reported as “inactive”. For `CC[C@@]1(O)C(=O)COc2c1cc1n(c2=O)Cc2c-1nc1cccc(C(C)C)c1c2[Si](C)(C)C`, the AC50 was “inactive”. For `CCCCN(c1ccccc1)c1ncnc2c1cnn2C`, the activity, negative = inhibition was 1.33% [at 11.4 µM] (inactive). `NS(=O)(=O)c1ccc(N=Nc2cc3ccccc3c(C(=O)O)c2O)cc1` was tested, and the activity, negative = inhibition was -1.93% [at 11.4 µM] (inactive). With `O=C(CSc1ncccn1)Nc1ccc(S(=O)(=O)N2CCCCC2)cc1` the AC50 was 7.94 µM (active). In the case of `CCOC(=O)c1c2ccc(OCC(=O)N/N=C/c3ccc(Cl)cc3)cc2n2ccccc12`, the AC50 is reported as 6.31 µM (active). With `Cc1noc(C)c1-c1nccc(Nc2ccc(F)cc2)n1` the activity, negative = inhibition was 25.8% [at 2.29 µM] (inactive). `CC(C)c1ccccc1S(=O)c1ccccc1C(C)(C)O` (configuration not stated) was tested, and the activity, negative = inhibition was -18.2% [at 11.4 µM] (inactive). For `CCOc1ccc(NC(=O)c2ccc(Br)o2)c([N+](=O)[O-])c1`, the AC50 was “inactive”. With `CC/C=C\CC[C@H](O)C1=CCCCC1=O` the activity, negative = inhibition was -1.13% [at 11.4 µM] (inactive). `NC[C@@H]1O[C@H](O[C@@H]2[C@H](O[C@@H]3O[C@H](CO)[C@@H](COC[C@H]4O[C@@H](CN)[C@@H](O)[C@@H](O)[C@@H]4N)[C@@H]3O)[C@@H](O)[C@@H](N)C[C@H]2N)[C@@H](N)[C@H](O)[C@@H]1O` was tested, and the activity, negative = inhibition was -9.36% [at 25.6 µM] (inactive). `CCc1c2c(nc3cccc(OC)c13)OC(CC)C2` (configuration not stated) was tested, and the AC50 was “inactive”. In the case of `Cc1ccccc1S(=O)(=O)Oc1ccccc1C(=O)Oc1ccccc1`, the AC50 is reported as 2.24 µM (active). `COc1ccccc1CN1CC[C@@]2(CCCN(S(C)(=O)=O)C2)C1` was tested, and the AC50 was “inactive”. For `COc1ccc2[nH]cc(CCNc3ncncc3-c3cccc(NS(C)(=O)=O)c3)c2c1`, the AC50 was 0.398 µM (active). With `Cc1ccc(C)c(S(=O)(=O)NC(C)C(=O)Nc2ccc(-c3nc4ccccc4s3)cc2)c1` (configuration not stated) the AC50 was “inactive”. `CCCCCCCCCCCCCCC[C@@H](O)[C@@H](N)CO` was tested, and the AC50 was “inactive”. In the case of `C/C(CCN1CCCCc2nc(C)c(C)cc21)=N\O[C@@H](C)c1cn([C@H](CO)Cc2ccccc2)nn1`, the activity, negative = inhibition is reported as 6.66% [at 11.4 µM] (inactive) and -0.809% [at 11.4 µM] (inactive). In the case of `NC(=O)Nc1n[nH]c(-c2ccccc2)n1`, the activity, negative = inhibition is reported as -4.69% [at 11.4 µM] (inactive). For `CCCNC(=O)OC[C@@H]1O[C@H](CCO/N=C(\C)CCN2CCc3nc(CC)c(CC)cc3C2)C=C[C@@H]1Oc1ccc(OC)cc1`, the activity, negative = inhibition was -21.2% [at 11.4 µM] (inactive). `CN(C)c1ncnc2ccc(-c3ccoc3)cc12` was tested, and the activity, negative = inhibition was -6.22% [at 2.29 µM] (inactive). `COC(=O)[C@H](C)NC(=O)C/C=C\[C@@H](C)[C@H]1C=C[C@H](O)[C@@H](CO)O1` was tested, and the activity, negative = inhibition was -20.2% [at 11.4 µM] (inactive). `Cc1cc2nc3c(=O)[nH]c(=O)nc-3n(CC(O)C(O)C(O)CO)c2cc1C` (configuration not stated) was tested, and the AC50 was “inactive”. In the case of `NCCc1ccn[nH]1`, the AC50 is reported as “inactive”. With `C/C(=N\Nc1nnc(C)c(=O)[nH]1)C(=O)O` the AC50 was “inactive”. In the case of `CC(C)CC(=O)N1CCN(Cc2cccc(F)c2)CC1`, the AC50 is reported as 0.0251 µM (active). For `O=C(CSc1nnc(-c2ccco2)n1-c1ccccc1)NCc1ccco1`, the AC50 was “inactive”. For `NNc1nncc2ccccc12`, the AC50 was “inactive”. `COc1cc2c3cc1Oc1c(OC)c(OC)cc4c1[C@@H](Cc1ccc(O)c(c1)Oc1ccc(cc1)C[C@@H]3N(C)CC2)CN(C)C4` was tested, and the activity, negative = inhibition was -25.3% [at 11.4 µM] (inactive). In the case of `Cc1oc(-c2cccs2)[n+]([O-])c1C`, the AC50 is reported as “inactive”. With `CSCC[C@H](NC(=O)CC(C)(C)C)c1nc2ccccc2[nH]1` the AC50 was 14.1 µM (active). `FC(F)(F)c1ccccc1-c1nccc(NCc2cccs2)n1` was tested, and the activity, negative = inhibition was -24.4% [at 2.29 µM] (inactive). With `Cc1cc(OC(=O)c2ccccc2Br)cc(=O)n1C` the AC50 was “inactive”. With `CCc1cc2c(Sc3nc4ccccc4s3)ncnc2s1` the AC50 was 11.2 µM (active). With `CCOC(=O)c1ccc(NC(=O)Nc2ccc3c4c(cccc24)C(=O)N3CC)cc1` the AC50 was 20 µM (active). For `COc1ccc2[nH]cc(C=O)c2c1`, the AC50 was “inactive”. For `COc1ccc(-c2nc3cnc(Nc4cccc(OC)c4)nc3n(CCC#N)c2=O)cc1`, the AC50 was “inactive”. With `COc1ccccc1-c1nccc(-n2ccnc2)n1` the activity, negative = inhibition was 6.88% [at 2.29 µM] (inactive). In the case of `COc1ccc(-c2nc(-c3cccc(C)c3)nc(N3CCN(C)CC3)c2C#N)cc1`, the AC50 is reported as 7.94 µM (active). `COc1ccc(/C(O)=C2\C(=O)C(=O)N(c3cc(C)on3)C2c2ccc(OC)c(OC)c2)cc1OC` (configuration not stated) was tested, and the AC50 was “inactive”. In the case of `CN1CC[C@@]2(CCN3CCc4c(oc5ccccc45)[C@@H]3C2)N(C)C1=O`, the AC50 is reported as “inactive”. For `Cc1cc(OCc2nc(N)nc(N)c2-c2ccc(Cl)c(Cl)c2)ccc1[N+](=O)[O-]`, the AC50 was 1.58 µM (active). In the case of `NCCCCC(=O)O`, the AC50 is reported as “inactive”. With `O=C(O)CN1CCN(Cc2ccc(F)cc2Cl)C1=O` the AC50 was 0.316 µM (active). With `Cc1ccn2cc(CSc3ccccc3N)nc2c1` the AC50 was “inactive”. With `COc1ncc2nc(CCc3ccccc3)c(=O)n(C)c2n1` the AC50 was “inactive”. In the case of `CCOc1cc(S(=O)(=O)N(Cc2ccccc2)Cc2ccccc2)c(OCC)cc1-n1cnnn1`, the AC50 is reported as 7.94 µM (active). In the case of `O=c1cc(CO)oc(CN2CCCC2)c1O`, the AC50 is reported as “inactive”. For `CCOC(=O)c1ccccc1NC(=O)CSc1cccc[n+]1[O-]`, the AC50 was “inactive”. `CS(=O)(=O)N1CCC[C@@]2(CCN(C(=O)Nc3ccccc3)C2)C1` was tested, and the AC50 was “inactive”. With `CC(=O)Nc1nnc(CCN2CCCCC2)s1` the AC50 was “inactive”. For `CCn1c(/C=C2/C(=O)N(C)c3ccccc32)nc2ccccc2c1=O`, the AC50 was 10 µM (active). With `C[N+]1(C)CCC(OC(=O)C(c2ccccc2)c2ccccc2)CC1` the AC50 was “inactive”. In the case of `COc1ccc(-c2cc(C(F)(F)F)nc(N3CCOCC3)n2)cc1OC`, the AC50 is reported as 3.98 µM (active). With `CCn1nc(C(=O)Nc2ccccc2C)c(Cl)c1Cl` the AC50 was “inactive”. `NC1CCN(c2cccc(Cl)n2)CC1` was tested, and the AC50 was “inactive”. In the case of `CCCCn1c(SCc2c(C)noc2C)nc2cc(S(N)(=O)=O)ccc21`, the AC50 is reported as 10 µM (active). With `CN1CCc2cc(NC(=O)Nc3cccnc3)ccc21` the AC50 was “inactive”. With `CC12c3ccccc3C(c3ccccc31)C1C(=O)N(Cc3cccnc3)C(=O)C12` (configuration not stated) the AC50 was 11.2 µM (active). For `CCCCCCC(C)n1cc(C(C)=O)c(=O)[nH]c1=O` (configuration not stated), the AC50 was “inactive”. In the case of `Cc1cc(C)c(C#N)c(SCc2cc3c(cc2Cl)OCO3)n1`, the AC50 is reported as 3.16 µM (active). For `Cc1noc(C)c1-c1cc(Nc2ccc(F)cc2)ncn1`, the activity, negative = inhibition was -1.17% [at 2.29 µM] (inactive). For `CCOc1ccc(-c2nnc(-c3ccncc3)o2)cc1`, the AC50 was 12.6 µM (active). With `Cc1nc(N/N=C/c2ccccc2)nc(N(C)c2ccccc2)c1[N+](=O)[O-]` the AC50 was “inactive”. With `COc1ccc(NC(=O)N2CCC3(CC2)CCN(S(C)(=O)=O)CC3)cc1` the AC50 was 15.8 µM (active). In the case of `O=C(c1csnn1)N1CCC2(CC1)CN(c1cccc(-c3ccccc3)c1)C2`, the AC50 is reported as “inactive”. In the case of `Cc1ccc(NC(=S)Nc2nc(CC(=O)Nc3ccccc3)cs2)cc1`, the AC50 is reported as 2.82 µM (active). For `S=C1N[C@H](c2ccccc2)N[C@H](c2ccccc2)S1`, the AC50 was 2 µM (active). `O=C(c1ccco1)N1CCN(C(=O)c2nn3cccnc3c2Cl)CC1` was tested, and the AC50 was “inactive”. In the case of `CC[C@H]1C2=C3C(CC[C@H]4C(OCc5ccc(F)cc5C(F)(F)F)OC[C@](C)([C@@H]34)N(C(=O)OC(C)(C)C)C2)C(COC)C1COC` (some centres not stated), the AC50 is reported as “inactive”. With `N#CCCn1c(=O)c(-c2ccccc2)nc2cnc(OCc3ccccc3)nc21` the AC50 was 12.6 µM (active). In the case of `CCN(CCCc1ccccc1)CCCc1ccccc1`, the activity, negative = inhibition is reported as -2.03% [at 25.6 µM] (inactive). In the case of `CCNc1ncc2nc(C)c(=O)n(Cc3cccc(OC)c3)c2n1`, the AC50 is reported as 15.8 µM (active). In the case of `CCn1c(C)nc2cc(S(=O)(=O)C(F)F)ccc21`, the AC50 is reported as “inactive”. `Cc1sc(N)c(C(=O)c2cccc(C(F)(F)F)c2)c1C` was tested, and the AC50 was “inactive”. For `CCOC(=O)C1(S(=O)(=O)c2ccc(Cl)cc2)CCN(Cc2ccc(Cl)cc2)CC1`, the AC50 was 3.55 µM (active). With `CN[C@]1(C)[C@H]2CC[C@@H](C2)C1(C)C` the activity, negative = inhibition was -5.41% [at 25.6 µM] (inactive).
